Assay [1] deals with Zika virus NS2B-NS3 protease (unlinked complex). In words: Primary screen GU Rhodamine qHTS for Zika virus inhibitors: Unlinked NS2B-NS3 protease assay (AID 1347159). Further: nearly all actives have a fitted effect of over 60% in size. Further: potency means the concentration at half of the fitted maximal effect. The gist of the method: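 Compounds, tested up to 114 microM, were incubated for 15 minutes with 25 nM unlinked NS2B-NS3 protease at pH 8.0. Cleavage of 1.5 microM Rhodamine110 substrate was then followed by fluorescence for 15 minutes.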
On the technique in general: In qHTS, concentration-response curves come from the screen itself.

The test system of assay [2] is Zika virus NS2B-NS3 protease (linked construct). Nature of the assay: Primary screen NINDS Rhodamine qHTS for Zika virus inhibitors (AID 1347160). Further: nearly all actives have a fitted effect of over 55% in size. The essentials: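 Percent inhibition, normalized to uninhibited and enzyme-free controls, is fitted to a 4-parameter Hill equation. Fluorescence change comes from a 15-min cleavage of 1.5 microM bis-peptide Rhodamine110 substrate by 25 nM linked NS2B-NS3 at room temperature.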

Consider 28 molecules from PubChem BioAssay (NCATS).

Each structure is given as a SMILES string. Inconclusive results are not listed. Values without a mark were called inactive. Active and inactive are the calls of the source. The call rests on the fitted dose curve; in most records, active means well fitted inhibition curve with a large enough effect; inconclusive means small, poorly fitted or top-dose-only effect; inactive means no such curve, though single readings can be large or run the other way.
On the % scale 0 is the no-effect control and ±100 the full control effect.

For `CC(=O)OC[C@@]12[C@H](O)C[C@]3(C)C(=CCC4[C@@]5(C)CC[C@H](O[C@@H]6O[C@H](C(=O)O)[C@@H](O[C@@H]7O[C@H](CO)[C@@H](O)[C@H](O)[C@H]7O)[C@H](O)[C@H]6O[C@@H]6O[C@H](CO)[C@@H](O)[C@H](O)[C@H]6O)[C@](C)(CO)C5CC[C@]43C)[C@@H]1CC(C)(C)[C@@H](OC(C)=O)[C@@H]2O` (stereo partly specified), the Potency entry in assay [1] and in assay [2] was “inactive” in each case.

Turning to `CC(=O)O[C@@H]1[C@H](O[C@@H]2O[C@H](CO)[C@@H](O)[C@H](O)[C@H]2O)[C@@H](O[C@@H]2O[C@@H](C)[C@H](O)[C@@H](O[C@@H]3O[C@H](CO)[C@@H](O)[C@H](O)[C@H]3O)[C@H]2O)[C@H](OC(=O)C23CCC4(C)C(=CCC5C6(C)CC(O)C(O[C@@H]7O[C@H](C(=O)O)[C@@H](O)[C@H](O)[C@H]7O)C(C)(C(=O)O)C6CCC54C)C2CC(C)(C)CC3O)O[C@@H]1C` (stereo partly specified), the figures for the activity change, negative = inhibition in assay [1] and in assay [2] were 7.44% [at 19.1 µM] and 3.1% [at 10.7 µM], respectively.

For `COc1cc(C(C)=O)ccc1O[C@@H]1O[C@H](CO[C@@H]2O[C@@H](C)[C@H](O)[C@@H](O)[C@H]2O)[C@@H](O)[C@H](O)[C@H]1O`, the Potency result in assay [1] and in assay [2] was “inactive” throughout.

`C[C@]12CCC[C@](C)(C(=O)O)C1CCC13C=C(CO)C(CCC12)C3` (stereo partly specified): the Potency entry in assay [1] and in assay [2] was “inactive” each time.

As to `CC1=C2C(=O)O[C@@H](c3ccoc3)[C@]2(C)CCC1`, the Potency entry in assay [1] and in assay [2] was “inactive” throughout.

With `CNC(=O)c1ccc(Nc2ncc(C(F)(F)F)c(NCc3nccnc3N(C)S(C)(=O)=O)n2)cc1`, the Potency entry in assay [1] and in assay [2] was “inactive” throughout.

For the molecule `NC(=O)c1ccc(OCC2NC(=O)C3CCCN3C2=O)cc1` (stereo unspecified), the Potency entry in assay [1] and in assay [2] was “inactive” each time.

Take `O=C(O)[C@H]1CCCC[C@H]1C(=O)N1CCc2ccccc2[C@H]1CN1C(=O)c2ccccc2C1=O`: the Potency entry in assay [1] and in assay [2] was “inactive” throughout.

On to `CCc1cc2c(=O)c(-c3nc4ccccc4s3)coc2c(CN2CCCCC2)c1O`, for which, in assay [1], the Potency is 12.6 µM (active). For the same molecule, the Potency entry in assay [2] was “inactive”.

For the molecule `CC(C)NC[C@H](O)COc1ccc(CCOCC2CC2)cc1`, the Potency entry in assay [1] and in assay [2] was “inactive” each time.

For the molecule `O=C(O)c1n[nH]c2c1C[C@H]1C[C@@H]21`, the Potency entry in assay [1] and in assay [2] was “inactive” throughout.

Take `C=CCc1ccc(O[C@@H]2O[C@H](CO)[C@@H](O)[C@H](O)[C@H]2O)c(OC)c1`: in assay [1], the Potency was 12.6 µM (active). Moreover, the Potency result in assay [2] is “inactive”.

For the molecule `C=C(C)C(C)C1OC23CC4(CO2)C(CCC2C5(C)CCC(OC6OCC(O)C(OC7OC(CO)C(O)C(OC8OCC(O)C(O)C8O)C7O)C6OC6OC(CO)C(O)C6O)C(C)(C)C5CCC24C)C3C(C)(O)C1OC(C)=O` (stereo unspecified), the Potency entry in assay [1] and in assay [2] was “inactive” in each case.

Take `CC1(C)C[C@H]2C3=CCC4[C@@]5(C)CC[C@H](O[C@H]6O[C@H](C(=O)O)[C@@H](O)[C@H](O)[C@H]6O[C@H]6O[C@H](CO)[C@@H](O)[C@H](O)[C@H]6O[C@@H]6O[C@H](CO)[C@@H](O)[C@H](O)[C@H]6O)[C@](C)(CO)C5CC[C@@]4(C)[C@]3(C)CC[C@@]2(C)[C@H](O[C@@H]2OC[C@H](O)[C@H](OC3O[C@H](CO)[C@@H](O)[C@H](O)[C@H]3O)[C@H]2O)[C@@H]1O` (stereo partly specified): the activity change, negative = inhibition in assay [1] is 6.08% [at 19.1 µM]; in assay [2], -4.25% [at 10.7 µM].

As to `CC(C)Nc1cc(-c2c[nH]c(C(=O)N[C@H](CO)c3cccc(Cl)c3)c2)c(Cl)cn1`, the Potency in assay [1] is 44.7 µM (active). The Potency result in assay [2] is “inactive”.

For the molecule `Cc1ncc([N+](=O)[O-])n1CC(O)CN1CCOCC1` (stereo unspecified), the Potency result in assay [1] and in assay [2] was “inactive” each time.

With `CC1(C)CCC[C@@]2(C)[C@H]1[C@H](O)C=C1COC(=O)[C@@]12O`, the Potency entry in assay [1] and in assay [2] was “inactive” throughout.

Turning to `C=C1C[C@]23C[C@H]1CC[C@H]2[C@]1(C)CCC[C@@]2(CO)C(=O)O[C@H]([C@H]21)[C@@H]3O`, the Potency result in assay [1] and in assay [2] was “inactive” in each case.

As for `CC(O)C(O)/C=C/C=C/C(=O)O[C@@H]1C=C2COC(=O)[C@]2(O)[C@@]2(C)CCCC(C)(C)C12` (stereo partly specified), the Potency entry in assay [1] and in assay [2] was “inactive” in each case.

With `C=C(C)C1CC2(CO)C(=CC1=O)CCC(O)C2C` (stereo unspecified), the Potency result in assay [1] and in assay [2] was “inactive” throughout.

Regarding `COc1cc2c(cc1OC)CN(C(=O)[C@@H](NCc1ccncc1)C(C)(C)C)CC2`, the Potency result in assay [1] and in assay [2] was “inactive” each time.

Consider `CO[C@@H]1COCC[C@@H]1N[C@@H]1CC[C@@](C(=O)N2CCc3ncc(C(F)(F)F)cc3C2)(C(C)C)C1`, for which the Potency entry in assay [1] and in assay [2] was “inactive” in each case.

For `CCOC(=O)[C@H](CCc1ccccc1)CC1(C(=O)N[C@H]2CCc3ccccc3N(CC(=O)O)C2=O)CCCC1`, the Potency result in assay [1] and in assay [2] was “inactive” in each case.

In the case of `Oc1ccc([C@H]2COc3cc(O)ccc3C2)cc1`, the Potency result in assay [1] and in assay [2] was “inactive” in each case.

For `C[C@H]1C[C@H]2[C@@H]3CCC4=CC(=O)C=C[C@]4(C)[C@@]3(F)[C@@H](O)C[C@]2(C)[C@@]1(O)C(=O)COP(=O)(O)O`, the Potency entry in assay [1] and in assay [2] was “inactive” in each case.

Take `CNC(=O)COC(=O)NCCC1CCN(c2cccc(C)n2)CC1`: the Potency entry in assay [1] and in assay [2] was “inactive” each time.

For the molecule `CCC(CCO[C@@H]1O[C@H](CO[C@H]2OC[C@](O)(CO)[C@H]2O)[C@@H](O)[C@H](O)[C@H]1O)C(C)(C)O` (stereo partly specified), the Potency entry in assay [1] and in assay [2] was “inactive” each time.

For `CC1=C2C(=O)C=C(CO)[C@@H]2[C@H]2OC(=O)[C@H](C)[C@@H]2[C@@H](O)C1`, the Potency result in assay [1] and in assay [2] was “inactive” throughout.
